This is an account of results in PubChem BioAssay.

Calls of active or inactive are those of the source.

A short description of assay [1]: binders of probe aFSTL3 on microarray, primary screen, stem cell growth factor project, biochemical, small-molecule microarray, fluorescence 635/667 (AID 1064).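 Also: measures binding of the biotinylated anti-FSTL3 antibody to printed compounds.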 To be noted: higher = more signal.
The nature of assay [2]: binders from COS7 lysate, DM2A8 probe, primary screen, torsin A project, cell lysate, small-molecule microarray, fluorescence 635/667 (AID 1065). The note with it: higher = more signal, COS7 lysate expressing mutant human TOR1A.
Assay [3] can be described thus: binders of probe aFGF2 on microarray, primary screen, stem cell growth factor project, biochemical, small-molecule microarray, fluorescence 635/667 (AID 1067).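 Also: measures binding of biotinylated aFGF2 protein to printed compounds on slides; z-score merges feature fluorescence and signal-to-noise across triplicate slides.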 To be noted: higher = more signal.
Assay [4] in a line: binders of probe aFGF10 on microarray, primary screen, stem cell growth factor project, biochemical, small-molecule microarray, fluorescence 635/667 (AID 1071).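 Also: score merges 667 nm spot intensity and signal to noise from triplicate slides.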 To be noted: higher = more signal.
The target in assay [5] is Neurogenic locus notch homolog protein 2 (Homo sapiens) (UniProt Q04721). Briefly: Notch2 binders on small-molecule microarrays, primary screen, biochemical, small-molecule microarray, 635 nm fluorescence, stem cell growth factors (AID 1073). The note with it: Notch2 binding, higher = more signal.
Assay [6] concerns the target Pro-neuregulin-1, membrane-bound isoform (Homo sapiens) (UniProt Q02297). Briefly: NRG1 binders on small-molecule microarrays, primary screen, psychiatric disease protein project, biochemical, small-molecule microarray, fluorescence 635/667 (AID 1075).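 Also: score combines 667 nm spot fluorescence with signal to noise.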 The note with it: NRG1 binding, 635 nm fluorescence, higher = more signal.
In assay [7] the test system is Neuregulin-1 EGF-like domain. The experiment in a line: binders of neuregulin-1 EGF-like domain, primary screen, biochemical, small-molecule microarray, 635 nm fluorescence (AID 1081).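 Also: binding of the protein to compounds printed on small-molecule microarray slides.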 To be noted: small-molecule microarray binding, higher = more signal.
Assay [8] in a line: FRG1 promoter luciferase signal modulators, primary screen, FRG1 inhibition for FSHD, cell-based, C2C12 myotubes, firefly/Renilla luciferase, luminescence (AID 1084). The note with it: higher = more signal, called active from +8 up or from −8 down.
Assay [9] in a line: binders of probe aFST on microarray, primary screen, stem cell growth factor project, biochemical, small-molecule microarray, fluorescence 635/667 (AID 1086).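 Also: score merges 667 nm fluorescence with signal-to-noise of each printed compound spot.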 The note with it: higher = more signal.
A short description of assay [10]: binders of probe aHhip on microarray, primary screen, stem cell growth factor project, biochemical, small-molecule microarray, fluorescence 635/667 (AID 1087).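 Also: score merges spot fluorescence at 667nm with spot signal to noise ratio.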 The note with it: higher = more signal.
Assay [11] deals with PRMT1 (protein arginine N-methyltransferase 1). Briefly: PRMT1 binders on small-molecule microarrays, primary screen, biochemical, small-molecule microarray, 635 nm fluorescence (AID 1088).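 Also: binding of Prmt1 protein to compounds spotted on small-molecule microarray slides.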 To be noted: small-molecule microarray binding, higher = more signal.
The nature of assay [12]: yeast growth modulation, basal conditions, primary screen, YJM789 clinical isolate, OD600, 24 h (AID 1089).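 Also: growth of clinical yeast isolate S. cerevisiae YJM 789 seeded 1000 cells per well; test concentration not given here.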 The note with it: S. cerevisiae YJM789 growth, higher = more signal, called active from +8 up or from −8 down.
Assay [13] can be described thus: fission yeast growth modulation, primary screen, strain 972, OD600, 24 h, no modulator (AID 1090).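 Also: basal condition with compound alone and no growth modifier present; test concentration not given here.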 To be noted: S. pombe 972 growth, higher = more signal, called active from +8 up or from −8 down.
A short description of assay [14]: S. cerevisiae growth modulation with rapamycin, primary screen, strain BY4716, OD600, 96 h (AID 1091). Also: test concentration not given here. The note with it: higher = more signal, called active from +8 up or from −8 down.
Assay [15] concerns the target Torsin-1A-interacting protein 2 (Homo sapiens) (UniProt Q8NFQ8). The experiment in a line: LULL1 binders on small-molecule microarray, primary screen, cell lysate, human LULL1 lysate, 635/667 nm fluorescence (AID 1092).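 Also: probe is lysate of COS7 cells overexpressing human LULL1; score merges per-feature 667 nm fluorescence with signal-to-noise.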 To be noted: hLULL1 lysate binding, 635 nm fluorescence, higher = more signal.
Assay [16] in a line: E. coli growth modulation, two-sided OD650, primary screen, E. coli filamentation project, strain DRC41, 24 h (AID 1093).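 Also: MC1000 strain lacking acrAB efflux and sulA so SOS filamentation is blocked; test concentration not given here.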 To be noted: OD650, 24 h, higher = more signal, called active from +8 up or from −8 down.
Assay [17] in a line: small-molecule microarray binders of probe aLefty2, primary screen, biochemical, biotinylated probe, 635/667 nm fluorescence (AID 1094).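 Also: score merges spot fluorescence near 667 nm with spot signal-to-noise ratio.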 To be noted: higher = more signal.
The subject of assay [18] is Noggin (protein binding on small-molecule microarray). Briefly: Noggin binders on small-molecule microarray, primary screen, biochemical, 635/667 nm fluorescence (AID 1095).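 Also: score merges 667 nm feature fluorescence with signal to noise over triplicate slides.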 To be noted: 635 nm fluorescence, higher = more signal.
For assay [19], the target named is Neurogenic locus notch homolog protein 3 (Homo sapiens) (UniProt Q9UM47). Briefly: NOTCH3 binders on small-molecule microarray, primary screen, biochemical, 635/667 nm fluorescence (AID 1096). The note with it: NOTCH3 binding, 635 nm fluorescence, higher = more signal.
The nature of assay [20]: small-molecule microarray binders of probe aEGFR, primary screen, biochemical, biotinylated probe, 635/667 nm fluorescence (AID 1097).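 Also: probe is a biotinylated anti-EGFR antibody binding compounds printed on slides; score combines fluorescence near 667 nm and signal to noise of each spot.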 The note with it: higher = more signal.

Chain of Pro-neuregulin-1, membrane-bound isoform (Homo sapiens) (Q02297 whole entry, looked up, the tested form may be a part, canonical isoform): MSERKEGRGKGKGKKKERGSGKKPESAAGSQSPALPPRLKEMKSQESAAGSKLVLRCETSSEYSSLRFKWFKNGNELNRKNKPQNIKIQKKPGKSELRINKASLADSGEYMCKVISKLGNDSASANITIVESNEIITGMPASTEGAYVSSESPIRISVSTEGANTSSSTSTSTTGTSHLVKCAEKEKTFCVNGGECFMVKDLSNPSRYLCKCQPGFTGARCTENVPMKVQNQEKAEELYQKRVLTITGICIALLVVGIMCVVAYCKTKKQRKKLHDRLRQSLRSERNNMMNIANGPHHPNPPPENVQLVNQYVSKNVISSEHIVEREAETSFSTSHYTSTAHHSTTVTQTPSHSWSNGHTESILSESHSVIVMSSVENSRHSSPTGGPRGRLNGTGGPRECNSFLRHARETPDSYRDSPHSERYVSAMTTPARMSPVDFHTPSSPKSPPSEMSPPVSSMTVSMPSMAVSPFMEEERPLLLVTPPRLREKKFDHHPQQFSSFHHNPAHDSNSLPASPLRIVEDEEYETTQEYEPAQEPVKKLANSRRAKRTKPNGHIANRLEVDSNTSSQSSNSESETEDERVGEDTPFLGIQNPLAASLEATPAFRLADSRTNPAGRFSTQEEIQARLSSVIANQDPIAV
Chain of Neurogenic locus notch homolog protein 2 (Homo sapiens) (Q04721 whole entry, looked up, canonical isoform): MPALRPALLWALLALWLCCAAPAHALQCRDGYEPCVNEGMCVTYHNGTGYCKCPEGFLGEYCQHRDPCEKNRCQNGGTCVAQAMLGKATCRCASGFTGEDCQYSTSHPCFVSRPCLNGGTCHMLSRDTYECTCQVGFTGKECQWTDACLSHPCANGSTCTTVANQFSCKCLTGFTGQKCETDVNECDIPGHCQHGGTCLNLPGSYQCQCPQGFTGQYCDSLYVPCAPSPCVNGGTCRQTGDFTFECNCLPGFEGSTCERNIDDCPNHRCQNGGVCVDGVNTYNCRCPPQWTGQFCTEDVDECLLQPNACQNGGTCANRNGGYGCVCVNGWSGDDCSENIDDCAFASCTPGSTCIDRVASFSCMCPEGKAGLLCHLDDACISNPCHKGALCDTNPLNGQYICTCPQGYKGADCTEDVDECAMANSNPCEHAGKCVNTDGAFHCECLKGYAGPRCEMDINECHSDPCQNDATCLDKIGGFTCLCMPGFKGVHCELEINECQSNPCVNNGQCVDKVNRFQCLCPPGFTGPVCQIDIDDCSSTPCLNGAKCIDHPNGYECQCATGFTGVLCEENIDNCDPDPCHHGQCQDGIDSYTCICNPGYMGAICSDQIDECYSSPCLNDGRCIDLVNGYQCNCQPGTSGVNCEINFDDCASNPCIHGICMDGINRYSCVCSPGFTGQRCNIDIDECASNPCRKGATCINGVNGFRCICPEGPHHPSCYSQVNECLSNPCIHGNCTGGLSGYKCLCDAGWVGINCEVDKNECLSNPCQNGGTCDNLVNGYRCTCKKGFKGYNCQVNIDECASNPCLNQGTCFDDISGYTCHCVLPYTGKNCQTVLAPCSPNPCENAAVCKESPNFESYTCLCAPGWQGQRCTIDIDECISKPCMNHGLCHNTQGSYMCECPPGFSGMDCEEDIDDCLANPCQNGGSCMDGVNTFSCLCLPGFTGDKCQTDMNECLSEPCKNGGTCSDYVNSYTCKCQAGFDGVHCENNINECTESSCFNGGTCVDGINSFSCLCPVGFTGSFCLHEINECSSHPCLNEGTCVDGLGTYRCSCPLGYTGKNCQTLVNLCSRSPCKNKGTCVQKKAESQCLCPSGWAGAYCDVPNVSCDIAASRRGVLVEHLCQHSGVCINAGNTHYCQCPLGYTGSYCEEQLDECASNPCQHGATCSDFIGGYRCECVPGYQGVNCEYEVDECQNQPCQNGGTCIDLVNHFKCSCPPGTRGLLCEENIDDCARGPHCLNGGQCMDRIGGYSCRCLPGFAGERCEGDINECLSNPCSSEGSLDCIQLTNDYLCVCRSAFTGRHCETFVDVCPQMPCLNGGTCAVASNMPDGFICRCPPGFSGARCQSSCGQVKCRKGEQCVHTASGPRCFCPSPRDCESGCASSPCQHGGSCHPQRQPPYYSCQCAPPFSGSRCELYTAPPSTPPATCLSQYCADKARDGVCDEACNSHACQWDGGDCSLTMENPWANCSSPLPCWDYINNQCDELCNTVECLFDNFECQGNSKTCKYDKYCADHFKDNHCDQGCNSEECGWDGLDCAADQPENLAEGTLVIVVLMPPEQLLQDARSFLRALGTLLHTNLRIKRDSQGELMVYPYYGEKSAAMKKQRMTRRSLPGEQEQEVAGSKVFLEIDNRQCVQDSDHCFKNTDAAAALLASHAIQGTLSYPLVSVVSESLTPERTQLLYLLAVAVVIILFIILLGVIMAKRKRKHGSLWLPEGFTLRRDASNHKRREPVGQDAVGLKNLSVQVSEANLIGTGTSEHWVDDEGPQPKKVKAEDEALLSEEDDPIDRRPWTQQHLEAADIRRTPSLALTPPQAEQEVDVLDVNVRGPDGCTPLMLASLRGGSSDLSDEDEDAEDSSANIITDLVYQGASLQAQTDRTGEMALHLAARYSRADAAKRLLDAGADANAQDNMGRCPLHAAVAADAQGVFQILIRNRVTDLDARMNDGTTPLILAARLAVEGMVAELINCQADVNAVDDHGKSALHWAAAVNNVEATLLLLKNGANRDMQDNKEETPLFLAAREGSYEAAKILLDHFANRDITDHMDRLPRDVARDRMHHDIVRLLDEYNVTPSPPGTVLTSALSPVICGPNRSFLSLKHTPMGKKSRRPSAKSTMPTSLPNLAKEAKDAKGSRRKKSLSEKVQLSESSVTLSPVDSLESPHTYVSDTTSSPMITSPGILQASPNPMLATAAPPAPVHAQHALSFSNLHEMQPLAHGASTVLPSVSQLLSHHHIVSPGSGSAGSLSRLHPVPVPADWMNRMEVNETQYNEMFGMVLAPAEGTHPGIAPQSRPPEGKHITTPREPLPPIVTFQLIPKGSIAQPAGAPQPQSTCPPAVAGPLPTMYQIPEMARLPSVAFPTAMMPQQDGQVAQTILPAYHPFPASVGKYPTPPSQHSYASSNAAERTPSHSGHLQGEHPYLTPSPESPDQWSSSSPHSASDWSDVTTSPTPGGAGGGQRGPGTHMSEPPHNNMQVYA
Chain of Torsin-1A-interacting protein 2 (Homo sapiens) (Q8NFQ8 whole entry, looked up): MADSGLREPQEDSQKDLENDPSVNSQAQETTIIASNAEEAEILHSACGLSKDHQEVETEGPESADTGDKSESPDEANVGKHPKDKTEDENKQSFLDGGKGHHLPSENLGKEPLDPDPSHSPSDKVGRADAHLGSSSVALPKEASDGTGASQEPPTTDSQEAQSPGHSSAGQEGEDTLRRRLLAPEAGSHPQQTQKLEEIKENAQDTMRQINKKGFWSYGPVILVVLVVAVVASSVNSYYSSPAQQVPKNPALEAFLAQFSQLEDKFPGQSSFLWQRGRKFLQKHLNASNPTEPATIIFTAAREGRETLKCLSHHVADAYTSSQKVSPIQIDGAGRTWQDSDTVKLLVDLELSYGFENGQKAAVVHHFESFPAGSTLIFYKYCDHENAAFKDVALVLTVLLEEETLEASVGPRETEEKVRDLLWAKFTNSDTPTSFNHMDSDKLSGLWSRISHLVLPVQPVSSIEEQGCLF

Take `CC(C)C(CO)N1C(=O)[C@@H]2[C@H]3C(=O)OCC=C[C@H]3OC23C=CCN(CCN2CCOCC2)C(=O)[C@@H]13` (stereo not given in full): the composite z-score in [1] is -0.565; in assay [2], -1.13; in assay [3], -0.166; in assay [4], -0.351; in [5], -0.868; in [6], 0.0853. In addition, the composite z-score in assay [7] was -0.428; in assay [9] it was -0.525; in assay [10] it was -0.538; in assay [11] it was 0.598; in assay [15], 1.13; in assay [17] it was -0.25. The composite z-score in assay [18] is 0.521; in assay [19], 0.583; in assay [20], -0.244. For the same compound, the z-score is -0.0357 (inactive) in [8]; 1.21 (inactive) in assay [12]; 0.0729 (inactive) in assay [13]; 0.759 (inactive) in [14]; -0.455 (inactive) in assay [16].
On to `C=CC[C@]1(C(=O)N2CCOCC2)N=C(c2ccc(OCCCO)cc2)O[C@H]1c1ccccc1CN=[N+]=[N-]`, for which the composite z-score in assay [1] is -0.0635; in [2] it was 1.3; in assay [3], 0.103; in assay [4] it was 1.04; in assay [5] it was 1.54; in assay [6], 1.77. In addition, the composite z-score in [7] turned out to be 1.3; in [9] it was 1.99; in assay [10], 0.28; in [11] it was 1.53; in assay [15] it was 3.49; in assay [17] it was 0.0503. For the same compound, the composite z-score in [18] was 1.57; in assay [19], 1.05; in assay [20], -0.0111. Further, the z-score in assay [8] was -1.34 (inactive); in assay [12] it was -0.819 (inactive); in [13] it was -1.63 (inactive); in assay [14] it was -0.119 (inactive); in assay [16], 0.191 (inactive).
Consider `CCCc1cc2c(n1Cc1ccc(OC)cc1)C(C)C1CN(C(=O)c3ccccc3)C(C)(C(=O)OC)C21` (stereo not given), for which the composite z-score in assay [1] came out at 1.24; in assay [2] it was 0.575; in assay [3], 0.354; in assay [4], 0.345; in [5], 1.59; in [6], 1.81. Also, the composite z-score was 1.2 in assay [7]; 1.14 in assay [9]; -0.127 in [10]; 1.34 in [11]; 3.37 in assay [15]; 0.8 in assay [17]. The values for the composite z-score in [18], in assay [19] and in assay [20] were -0.758, 1.05 and 0.389, respectively. In addition, the z-score in assay [8] is -0.0832 (inactive); in [12], 0.461 (inactive); in assay [13] it was 0.815 (inactive); in assay [14] it was 1.64 (inactive); in [16] it was -1.21 (inactive).
With `C=CCC(OC(C)=O)[C@@H]1[C@@H](N(Cc2ccc(-c3cccc(C(F)(F)F)c3)o2)C(=O)c2cccc3ccccc23)c2cc(OCCCO)ccc2N1C(=O)c1ccc(-c2ccccc2)cc1` (stereo not given in full), the composite z-score was -0.188 in assay [1]; 0.0536 in [2]; -0.12 in assay [3]; -0.212 in assay [4]; -0.628 in assay [5]; 0.0252 in assay [6]. The composite z-score in [7] was -0.908; in [9], 0.123; in assay [10], 0.0749; in assay [11] it was -0.496; in [15], -0.94; in assay [17] it was -0.0785. Besides, the composite z-score in assay [18] is 1.06; in assay [19], -0.358; in assay [20], -0.099. The z-score in assay [8] is -0.579 (inactive); in assay [12] it was 0.0476 (inactive); in [13], 0.0758 (inactive); in assay [14], -0.0038 (inactive); in [16], -0.993 (inactive).
Consider `CC(C)(C)OC(=O)CC[C@]1(C(=O)N2CCCCC2)N=C(c2ccc(OCCCO)cc2)O[C@H]1c1ccccc1CN=[N+]=[N-]`, for which the composite z-score is -0.193 in assay [1]; 1.29 in [2]; 0.347 in assay [3]; 1.14 in assay [4]; 1.65 in assay [5]; 1.89 in assay [6]. Besides, the composite z-score in assay [7] is 1.38; in assay [9] it was 0.821; in [10], -0.574; in assay [11], 1.54; in assay [15], 3.67; in [17], 0.694. Further, the figures for the composite z-score in [18], in [19] and in [20] were 0.743, 1.05 and 0.314, respectively. The z-score was -2.88 (inactive) in assay [8]; -4.42 (inactive) in [12]; -0.736 (inactive) in [13]; -0.279 (inactive) in [14]; 2.1 (inactive) in assay [16].
Turning to `COc1ccc(C#Cc2ccc3c(c2)[C@]2(C(=O)N3)[C@H](C(N)=O)[C@H]3C(=O)O[C@H](c4ccccc4)[C@H](c4ccccc4)N3[C@@H]2c2ccc(O)cc2)cc1`, the composite z-score was -0.302 in assay [1]; 1.1 in [2]; -0.0183 in assay [3]; 0.665 in [4]; 0.477 in assay [5]; 1.57 in assay [6]. Also, the composite z-score is 1.38 in assay [7]; 0.722 in [9]; -0.0581 in assay [10]; 1.56 in [11]; 2.94 in assay [15]; -0.0258 in assay [17]. Also, the composite z-score in assay [18] was found to be 0.176; in [19], 0.664; in assay [20] it was 0.391. In addition, the z-score was -0.891 (inactive) in [8]; 1.47 (inactive) in assay [12]; 0.107 (inactive) in [13]; 2.28 (inactive) in [14]; -0.103 (inactive) in assay [16].
Regarding `CCOC(=O)C1=CC[C@@H](c2ccc(N(CC)CC)cc2)N(S(=O)(=O)c2ccc(C)cc2)[C@H]1c1ccc([N+](=O)[O-])cc1`, the composite z-score in [1] is 0.709; in [2], -0.346; in assay [3] it was -0.0336; in assay [4], -0.865; in assay [5], -0.398; in [6], 0.722. Further, the composite z-score in assay [7] is 0.722; in assay [9], 0.0676; in [10], -0.0237; in assay [11], 0.554; in [15], 2.29; in assay [17], 0.415. Further, the composite z-score in assay [18] was -0.796; in assay [19] it was 0.206; in [20] it was -0.0688. The z-score was -0.162 (inactive) in [8]; -0.673 (inactive) in assay [12]; 0.0534 (inactive) in [13]; 2.76 (inactive) in [14]; -0.532 (inactive) in assay [16].
Turning to `Cc1ccc(S[C@]2(C(=O)NCC(C)C)CC(=O)N(C3CCCCC3)[C@@H]2c2ccc(CO)cc2I)cc1`, the composite z-score in assay [1] was -0.25; in assay [2], 0.0044; in assay [3], 0.062; in assay [4], 0.384; in [5], 0.939; in [6] it was 1.42. Besides, the composite z-score in [7] is 1.03; in assay [9], 0.0997; in [10] it was -0.166; in assay [11], 1.56; in assay [15], 2.59; in assay [17], 0.11. Moreover, the values for the composite z-score in assay [18], in assay [19] and in assay [20] were 0.165, 1 and -0.276, respectively. Further, the z-score in [8] is -2.29 (inactive); in assay [12] it was -0.525 (inactive); in assay [13], 0.293 (inactive); in assay [14], -0.0866 (inactive); in assay [16], 0.12 (inactive).
Turning to `COC(=O)C(CC#Cc1ccc2c(c1)[C@]1(C(=O)N2)[C@H](c2ccc(O)cc2)N2[C@H](c3ccccc3)[C@H](c3ccccc3)OC(=O)[C@H]2[C@@H]1C(=O)O)C(=O)OC`, the composite z-score in assay [1] is -0.331; in assay [2], -0.11; in [3], -0.132; in assay [4], 0.206; in assay [5], 0.63; in assay [6], 0.82. In addition, the composite z-score in assay [7] was 0.798; in assay [9] it was 1.25; in assay [10], 0.0505; in [11] it was 0.439; in [15], 2.96; in assay [17] it was -0.166. Moreover, the results for the composite z-score in [18], in assay [19] and in assay [20] were 0.307, 0.64 and -0.0152, respectively. The z-score in assay [8] is 0.831 (inactive); in assay [12] it was 1.22 (inactive); in [13], -0.489 (inactive); in assay [14], -0.922 (inactive); in assay [16], -1.28 (inactive).
